Data taken from paper PMC7862700, “An all-to-all approach to the identification of sequence-specific readers for epigenetic DNA modifications on cytosine”.

What was measured:
Assay in all cases: DAPPL (digital affinity profiling via proximity ligation, sequencing); 10 mM Tris-HCl pH 7.5, 50 mM NaCl, 1 mM DTT, 4% glycerol, room temperature, 30 min; GST-TFs on glutathione beads, 16-mer random dsDNA library, 0.1% formaldehyde crosslink after washing; high values mean tight binding
FEV = molecular target: T1, FEV (Homo sapiens, UniProt Q99581 1-238); conditions: protein: recombinant; tags: N-terminal GST; dsDNA, one strand shown
T1 sequence: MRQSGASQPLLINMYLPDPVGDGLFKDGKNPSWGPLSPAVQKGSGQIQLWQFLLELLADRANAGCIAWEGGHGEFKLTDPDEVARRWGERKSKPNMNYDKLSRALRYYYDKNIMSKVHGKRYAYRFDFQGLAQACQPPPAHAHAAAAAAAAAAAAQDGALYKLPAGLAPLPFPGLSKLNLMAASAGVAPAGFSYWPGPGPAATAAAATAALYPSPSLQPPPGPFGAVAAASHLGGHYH
In short: (§1)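 Yeast served to express human transcription factors as GST fusions, which were then captured on glutathione beads and labelled with DNA barcodes. Pooled with a tag-only sample, they were incubated with 200 nmole of a 16-mer random double-stranded DNA library for 30 min at room temperature in Tris/NaCl/DTT/glycerol buffer, washed, crosslinked with 0.1% formaldehyde, ligated by proximity, amplified by PCR and sequenced. Dividing each hexamer's read frequency for a factor by its frequency for the tag-only sample gives the binding signal.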

ETV5 = ETV5 (Homo sapiens, UniProt P41161 1-510); conditions: protein: recombinant; tags: N-terminal GST; dsDNA, one strand shown
Chain of ETV5 (P41161 whole entry): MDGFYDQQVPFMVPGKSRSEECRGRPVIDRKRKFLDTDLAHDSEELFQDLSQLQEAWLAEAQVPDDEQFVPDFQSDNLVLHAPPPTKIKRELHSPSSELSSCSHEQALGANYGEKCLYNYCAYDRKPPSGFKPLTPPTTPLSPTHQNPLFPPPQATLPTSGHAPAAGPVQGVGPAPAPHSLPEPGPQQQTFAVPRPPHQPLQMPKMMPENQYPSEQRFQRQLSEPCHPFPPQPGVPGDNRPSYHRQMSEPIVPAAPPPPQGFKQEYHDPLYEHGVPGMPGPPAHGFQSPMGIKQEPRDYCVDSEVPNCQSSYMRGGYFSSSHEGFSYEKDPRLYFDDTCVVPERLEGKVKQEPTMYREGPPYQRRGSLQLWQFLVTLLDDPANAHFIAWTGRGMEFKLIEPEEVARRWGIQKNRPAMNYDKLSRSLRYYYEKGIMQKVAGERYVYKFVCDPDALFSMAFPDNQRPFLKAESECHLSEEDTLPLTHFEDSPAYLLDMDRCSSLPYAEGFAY
In short: as §1

HSF1 = HSF1 (Homo sapiens, UniProt Q00613 1-529); conditions: protein: recombinant; tags: N-terminal GST; chain copies: 3; dsDNA, one strand shown
Chain of HSF1 (Q00613 whole entry): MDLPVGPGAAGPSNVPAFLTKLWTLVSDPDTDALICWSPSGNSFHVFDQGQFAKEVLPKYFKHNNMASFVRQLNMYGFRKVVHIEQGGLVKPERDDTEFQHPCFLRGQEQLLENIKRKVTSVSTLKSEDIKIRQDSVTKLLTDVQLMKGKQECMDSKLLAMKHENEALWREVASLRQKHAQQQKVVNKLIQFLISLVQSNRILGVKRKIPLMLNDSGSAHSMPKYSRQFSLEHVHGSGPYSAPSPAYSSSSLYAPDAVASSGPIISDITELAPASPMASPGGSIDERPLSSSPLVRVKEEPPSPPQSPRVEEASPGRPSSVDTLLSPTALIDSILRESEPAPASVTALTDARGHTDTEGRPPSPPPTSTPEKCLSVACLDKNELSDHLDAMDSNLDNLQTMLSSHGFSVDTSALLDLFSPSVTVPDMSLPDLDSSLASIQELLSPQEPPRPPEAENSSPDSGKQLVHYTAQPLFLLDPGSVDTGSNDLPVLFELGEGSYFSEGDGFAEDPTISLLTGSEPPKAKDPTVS
In short: as §1

SPIC = molecular target: T2, SPIC (Homo sapiens, UniProt Q8N5J4 1-248); conditions: protein: recombinant; tags: N-terminal GST; dsDNA, one strand shown
T2 sequence: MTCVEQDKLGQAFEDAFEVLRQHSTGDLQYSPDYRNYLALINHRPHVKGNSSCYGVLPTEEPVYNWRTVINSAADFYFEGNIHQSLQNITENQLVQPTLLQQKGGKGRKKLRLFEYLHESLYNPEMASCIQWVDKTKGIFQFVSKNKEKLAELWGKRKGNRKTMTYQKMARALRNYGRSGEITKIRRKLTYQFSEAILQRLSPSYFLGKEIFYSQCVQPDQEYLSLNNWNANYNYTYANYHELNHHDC
In short: as §1

ELF4 = ELF4 (Homo sapiens, UniProt Q99607 1-663); conditions: protein: recombinant; tags: N-terminal GST; dsDNA, one strand shown
Chain of ELF4 (Q99607 whole entry): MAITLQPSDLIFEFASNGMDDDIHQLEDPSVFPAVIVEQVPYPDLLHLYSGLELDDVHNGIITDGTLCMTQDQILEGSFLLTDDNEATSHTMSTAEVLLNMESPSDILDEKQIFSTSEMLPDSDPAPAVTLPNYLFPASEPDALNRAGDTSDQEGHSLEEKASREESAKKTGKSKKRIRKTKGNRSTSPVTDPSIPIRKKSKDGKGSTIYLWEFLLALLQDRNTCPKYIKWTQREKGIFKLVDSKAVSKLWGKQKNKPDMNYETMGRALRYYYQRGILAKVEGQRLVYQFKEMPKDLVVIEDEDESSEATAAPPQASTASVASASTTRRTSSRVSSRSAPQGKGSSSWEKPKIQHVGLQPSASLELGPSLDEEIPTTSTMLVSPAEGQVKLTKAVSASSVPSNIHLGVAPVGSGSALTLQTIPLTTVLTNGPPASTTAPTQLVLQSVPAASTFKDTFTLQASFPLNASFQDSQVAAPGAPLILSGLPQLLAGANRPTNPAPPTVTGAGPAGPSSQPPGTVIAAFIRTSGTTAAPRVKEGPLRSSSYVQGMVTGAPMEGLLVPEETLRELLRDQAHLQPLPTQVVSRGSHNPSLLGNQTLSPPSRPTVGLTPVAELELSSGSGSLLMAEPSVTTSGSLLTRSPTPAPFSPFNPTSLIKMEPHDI
In short: as §1

ELK4 = molecular target: T3, ELK4 (Homo sapiens, UniProt P28324-2 1-405); conditions: protein: recombinant; tags: N-terminal GST; dsDNA, one strand shown
T3 sequence: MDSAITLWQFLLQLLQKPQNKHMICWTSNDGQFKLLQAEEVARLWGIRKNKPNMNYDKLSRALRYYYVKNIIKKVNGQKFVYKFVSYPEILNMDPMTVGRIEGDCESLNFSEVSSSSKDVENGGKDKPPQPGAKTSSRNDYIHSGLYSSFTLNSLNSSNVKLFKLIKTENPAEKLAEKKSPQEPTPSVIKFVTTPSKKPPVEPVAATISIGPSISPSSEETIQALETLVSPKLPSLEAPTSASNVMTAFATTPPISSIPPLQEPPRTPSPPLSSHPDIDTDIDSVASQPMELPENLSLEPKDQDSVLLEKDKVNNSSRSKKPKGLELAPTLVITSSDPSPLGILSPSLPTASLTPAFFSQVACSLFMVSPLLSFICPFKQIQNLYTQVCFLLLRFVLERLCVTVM
In short: as §1

ETV2 = molecular target: T4, ETV2 (Homo sapiens, UniProt O00321 1-342); conditions: protein: recombinant; tags: N-terminal GST; dsDNA, one strand shown
T4 sequence: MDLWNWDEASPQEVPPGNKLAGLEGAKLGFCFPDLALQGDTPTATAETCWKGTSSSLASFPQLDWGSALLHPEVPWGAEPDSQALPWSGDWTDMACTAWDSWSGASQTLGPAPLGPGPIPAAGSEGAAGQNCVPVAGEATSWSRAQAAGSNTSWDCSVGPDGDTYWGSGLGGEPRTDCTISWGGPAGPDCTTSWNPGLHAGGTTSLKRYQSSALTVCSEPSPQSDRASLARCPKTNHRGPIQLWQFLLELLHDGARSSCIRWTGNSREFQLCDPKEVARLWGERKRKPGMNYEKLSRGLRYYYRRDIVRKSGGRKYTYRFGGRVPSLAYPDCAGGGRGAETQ
In short: as §1

ELF3 = molecular target: T5, ELF3 (Homo sapiens, UniProt P78545 1-371); conditions: protein: recombinant; tags: N-terminal GST; dsDNA, one strand shown
T5 sequence: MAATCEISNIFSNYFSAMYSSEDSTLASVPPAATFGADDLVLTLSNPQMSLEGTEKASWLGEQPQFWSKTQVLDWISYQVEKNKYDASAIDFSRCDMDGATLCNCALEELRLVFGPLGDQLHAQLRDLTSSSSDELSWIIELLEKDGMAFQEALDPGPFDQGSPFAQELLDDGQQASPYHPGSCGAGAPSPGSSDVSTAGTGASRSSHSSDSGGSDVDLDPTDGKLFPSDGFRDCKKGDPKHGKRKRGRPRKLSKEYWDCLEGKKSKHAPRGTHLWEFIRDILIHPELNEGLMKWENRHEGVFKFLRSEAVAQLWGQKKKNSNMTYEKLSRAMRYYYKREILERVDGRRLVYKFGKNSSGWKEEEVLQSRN
In short: as §1

CRX = CRX (Homo sapiens, UniProt O43186 1-299); conditions: protein: recombinant; tags: N-terminal GST; dsDNA, one strand shown
Chain of CRX (O43186 whole entry): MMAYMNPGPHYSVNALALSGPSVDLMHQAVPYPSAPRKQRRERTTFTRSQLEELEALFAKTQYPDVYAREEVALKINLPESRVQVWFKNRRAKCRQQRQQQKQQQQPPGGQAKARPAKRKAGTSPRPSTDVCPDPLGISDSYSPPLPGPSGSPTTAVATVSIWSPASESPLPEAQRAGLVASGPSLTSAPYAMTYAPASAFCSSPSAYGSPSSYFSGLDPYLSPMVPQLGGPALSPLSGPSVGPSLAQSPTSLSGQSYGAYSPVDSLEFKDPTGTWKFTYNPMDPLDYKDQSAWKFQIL
In short: as §1

ETV1 = ETV1 (Homo sapiens, UniProt P50549 1-477); conditions: protein: recombinant; tags: N-terminal GST; dsDNA, one strand shown
Chain of ETV1 (P50549 whole entry): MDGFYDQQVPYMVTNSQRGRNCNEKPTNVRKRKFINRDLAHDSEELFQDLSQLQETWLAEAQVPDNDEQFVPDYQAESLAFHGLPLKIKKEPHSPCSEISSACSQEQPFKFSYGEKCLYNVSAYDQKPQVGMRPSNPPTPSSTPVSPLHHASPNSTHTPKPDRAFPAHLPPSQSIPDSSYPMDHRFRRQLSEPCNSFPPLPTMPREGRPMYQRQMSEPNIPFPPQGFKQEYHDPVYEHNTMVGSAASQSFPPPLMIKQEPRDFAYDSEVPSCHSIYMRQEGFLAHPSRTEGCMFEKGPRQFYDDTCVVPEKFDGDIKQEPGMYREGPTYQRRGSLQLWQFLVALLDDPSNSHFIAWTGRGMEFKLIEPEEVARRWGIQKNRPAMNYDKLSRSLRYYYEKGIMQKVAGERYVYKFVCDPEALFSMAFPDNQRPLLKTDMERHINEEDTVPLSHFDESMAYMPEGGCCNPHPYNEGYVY
In short: as §1

ERF = molecular target: T6, ERF (Homo sapiens, UniProt P50548 1-548); conditions: protein: recombinant; tags: N-terminal GST; dsDNA, one strand shown
T6 sequence: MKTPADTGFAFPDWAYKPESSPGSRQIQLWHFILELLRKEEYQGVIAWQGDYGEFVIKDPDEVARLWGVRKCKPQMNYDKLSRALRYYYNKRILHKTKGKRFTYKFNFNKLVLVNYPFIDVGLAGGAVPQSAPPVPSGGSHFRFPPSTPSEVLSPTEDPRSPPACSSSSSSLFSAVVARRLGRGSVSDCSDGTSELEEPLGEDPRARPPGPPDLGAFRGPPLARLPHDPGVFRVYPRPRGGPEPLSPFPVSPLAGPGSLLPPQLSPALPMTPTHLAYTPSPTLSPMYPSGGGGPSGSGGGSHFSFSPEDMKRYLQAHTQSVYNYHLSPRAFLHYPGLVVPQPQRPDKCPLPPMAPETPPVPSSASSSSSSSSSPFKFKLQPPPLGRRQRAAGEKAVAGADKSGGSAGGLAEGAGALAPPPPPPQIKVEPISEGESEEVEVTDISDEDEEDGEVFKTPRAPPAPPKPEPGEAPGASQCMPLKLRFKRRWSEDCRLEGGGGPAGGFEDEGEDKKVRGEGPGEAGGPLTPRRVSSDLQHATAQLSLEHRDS
In short: as §1

ETV3L = molecular target: T7, ETV3L (Homo sapiens, UniProt Q6ZN32 1-361); conditions: protein: recombinant; tags: N-terminal GST; dsDNA, one strand shown
T7 sequence: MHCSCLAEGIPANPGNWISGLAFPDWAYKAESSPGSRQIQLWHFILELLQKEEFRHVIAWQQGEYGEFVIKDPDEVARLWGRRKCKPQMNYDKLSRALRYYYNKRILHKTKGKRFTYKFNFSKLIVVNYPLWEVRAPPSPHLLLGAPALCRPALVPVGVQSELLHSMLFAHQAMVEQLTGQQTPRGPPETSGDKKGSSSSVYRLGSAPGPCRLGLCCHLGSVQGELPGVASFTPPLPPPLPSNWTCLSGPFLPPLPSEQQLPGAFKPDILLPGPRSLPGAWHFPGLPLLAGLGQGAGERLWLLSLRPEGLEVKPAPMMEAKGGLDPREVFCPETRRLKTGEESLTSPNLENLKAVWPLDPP
In short: as §1

ETS2 = molecular target: T8, ETS2 (Homo sapiens, UniProt P15036 1-469); conditions: protein: recombinant; tags: N-terminal GST; dsDNA, one strand shown
T8 sequence: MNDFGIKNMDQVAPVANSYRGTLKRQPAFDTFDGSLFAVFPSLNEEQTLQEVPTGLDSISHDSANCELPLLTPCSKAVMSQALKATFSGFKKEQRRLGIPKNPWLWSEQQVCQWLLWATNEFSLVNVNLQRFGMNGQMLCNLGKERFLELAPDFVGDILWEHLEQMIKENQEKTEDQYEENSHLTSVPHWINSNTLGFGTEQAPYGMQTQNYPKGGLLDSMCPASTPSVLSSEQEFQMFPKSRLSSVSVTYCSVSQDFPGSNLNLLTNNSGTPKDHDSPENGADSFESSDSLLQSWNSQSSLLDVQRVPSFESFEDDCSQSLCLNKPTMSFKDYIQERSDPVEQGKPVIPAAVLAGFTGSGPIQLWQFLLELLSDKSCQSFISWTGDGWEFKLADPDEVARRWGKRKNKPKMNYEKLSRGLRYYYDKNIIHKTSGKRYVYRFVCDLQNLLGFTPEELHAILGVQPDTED
In short: as §1

SPDEF = molecular target: T9, SPDEF (Homo sapiens, UniProt O95238 1-335); conditions: protein: recombinant; tags: N-terminal GST; dsDNA, one strand shown
T9 sequence: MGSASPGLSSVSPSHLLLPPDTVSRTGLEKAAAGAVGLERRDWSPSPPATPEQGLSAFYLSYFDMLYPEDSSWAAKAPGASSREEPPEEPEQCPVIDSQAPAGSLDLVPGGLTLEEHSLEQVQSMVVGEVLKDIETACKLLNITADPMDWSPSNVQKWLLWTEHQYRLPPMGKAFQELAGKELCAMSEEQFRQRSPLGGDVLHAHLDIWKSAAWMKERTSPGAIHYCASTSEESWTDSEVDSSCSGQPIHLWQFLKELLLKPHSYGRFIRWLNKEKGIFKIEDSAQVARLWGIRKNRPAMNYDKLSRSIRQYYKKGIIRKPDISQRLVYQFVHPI
In short: as §1

ETV7 = molecular target: T10, ETV7 (Homo sapiens, UniProt Q9Y603 1-341); conditions: protein: recombinant; tags: N-terminal GST; dsDNA, one strand shown
T10 sequence: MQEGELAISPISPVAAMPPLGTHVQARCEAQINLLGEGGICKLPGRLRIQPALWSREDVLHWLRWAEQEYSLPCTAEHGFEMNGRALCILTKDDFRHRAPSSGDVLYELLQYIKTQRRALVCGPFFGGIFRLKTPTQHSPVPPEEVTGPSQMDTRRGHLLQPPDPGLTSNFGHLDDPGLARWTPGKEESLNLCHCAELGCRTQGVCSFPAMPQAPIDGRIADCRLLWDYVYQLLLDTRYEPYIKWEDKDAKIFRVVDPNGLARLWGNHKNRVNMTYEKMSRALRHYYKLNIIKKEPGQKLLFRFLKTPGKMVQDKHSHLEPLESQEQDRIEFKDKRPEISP
In short: as §1

ELF5 = molecular target: T11, ELF5 (Homo sapiens, UniProt Q9UKW6-2 1-255); conditions: protein: recombinant; tags: N-terminal GST; dsDNA, one strand shown
T11 sequence: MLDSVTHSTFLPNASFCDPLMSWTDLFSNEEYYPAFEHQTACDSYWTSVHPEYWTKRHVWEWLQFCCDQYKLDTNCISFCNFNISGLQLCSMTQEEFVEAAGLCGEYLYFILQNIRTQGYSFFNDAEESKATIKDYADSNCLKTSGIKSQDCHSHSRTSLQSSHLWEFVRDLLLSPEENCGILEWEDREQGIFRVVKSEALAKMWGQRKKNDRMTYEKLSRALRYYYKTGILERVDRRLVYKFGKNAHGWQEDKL
In short: as §1

ETV3 = molecular target: T12, ETV3 (Homo sapiens, UniProt P41162-2 1-143); conditions: protein: recombinant; tags: N-terminal GST; dsDNA, one strand shown
T12 sequence: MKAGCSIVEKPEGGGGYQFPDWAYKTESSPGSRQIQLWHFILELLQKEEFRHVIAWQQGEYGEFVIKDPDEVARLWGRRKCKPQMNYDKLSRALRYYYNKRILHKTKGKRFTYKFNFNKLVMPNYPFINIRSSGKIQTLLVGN
In short: as §1

ETV6 = ETV6 (Homo sapiens, UniProt P41212 1-452); conditions: protein: recombinant; tags: N-terminal GST; dsDNA, one strand shown
Chain of ETV6 (P41212 whole entry): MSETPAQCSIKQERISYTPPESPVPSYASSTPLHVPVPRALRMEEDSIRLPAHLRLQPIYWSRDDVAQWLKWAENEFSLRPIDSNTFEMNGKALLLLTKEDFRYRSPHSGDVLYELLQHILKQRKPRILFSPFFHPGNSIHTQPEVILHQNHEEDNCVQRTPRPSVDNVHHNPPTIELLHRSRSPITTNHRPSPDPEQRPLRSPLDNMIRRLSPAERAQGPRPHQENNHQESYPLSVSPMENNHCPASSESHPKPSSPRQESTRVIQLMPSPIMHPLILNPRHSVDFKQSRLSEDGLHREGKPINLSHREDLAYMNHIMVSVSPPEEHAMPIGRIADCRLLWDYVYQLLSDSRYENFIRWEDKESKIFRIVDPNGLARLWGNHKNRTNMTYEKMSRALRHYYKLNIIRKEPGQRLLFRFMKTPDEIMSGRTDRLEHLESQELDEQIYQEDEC
In short: as §1

**Q.** What does the source list for AACGAA?
**A.** binding signal (FEV): 1.15 fold enrichment (6-mer frequency, TF over GST control); binding signal (ETV5): 1.22 fold enrichment (6-mer frequency, TF over GST control); binding signal (HSF1): 1.33 fold enrichment (6-mer frequency, TF over GST control); binding signal (SPIC): 1.2 fold enrichment (6-mer frequency, TF over GST control); binding signal (ELF4): 1.1 fold enrichment (6-mer frequency, TF over GST control); binding signal (ELK4): 1.13 fold enrichment (6-mer frequency, TF over GST control); binding signal (ETV2): 1.11 fold enrichment (6-mer frequency, TF over GST control); binding signal (ELF3): 1.19 fold enrichment (6-mer frequency, TF over GST control); binding signal (CRX): 1.08 fold enrichment (6-mer frequency, TF over GST control); binding signal (ETV1): 1.09 fold enrichment (6-mer frequency, TF over GST control); binding signal (ERF): 1.12 fold enrichment (6-mer frequency, TF over GST control); binding signal (ETV3L): 1.16 fold enrichment (6-mer frequency, TF over GST control); binding signal (ETS2): 1.18 fold enrichment (6-mer frequency, TF over GST control); binding signal (SPDEF): 1.1 fold enrichment (6-mer frequency, TF over GST control); binding signal (ETV7): 1.25 fold enrichment (6-mer frequency, TF over GST control); binding signal (ELF5): 1.09 fold enrichment (6-mer frequency, TF over GST control); binding signal (ETV3): 1.11 fold enrichment (6-mer frequency, TF over GST control); binding signal (ETV6): 1.17 fold enrichment (6-mer frequency, TF over GST control)
